Where “and” joins values, the source holds several entries; their conditions need not be identical. Identical values can stand only once. Results filed as inconclusive are left out. Some compounds were tested as several samples or in several runs, with calls that do not always agree. Calls of active or inactive are those of the source. Unless noted, calls come from the whole dose curve; as a rule, active = well fitted curve in the direction sought with a large enough effect in the repeat runs; inconclusive = weak or mixed curves; inactive = no such curve, though single readings can be large; an effect the other way counts as inactive or inconclusive.

The nature of assay [1]: qHTS assay to identify aromatase inhibitors - cell viability counter screen (AID 743084).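 Note: cells stimulated with testosterone during compound exposure; nearly all actives have a fitted effect of over 55% in size.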
Assay [2] has as its target Aryl hydrocarbon receptor (Homo sapiens) (UniProt P35869). As to the kind of experiment: qHTS assay to identify small molecule that activate the aryl hydrocarbon receptor (AhR) signaling pathway (AID 743085).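 Note: HG2L7.5c1 human HepG2 liver cells with stably integrated DRE-driven firefly reporter; series mostly up to about 70 µM; nearly all actives have a fitted effect of over 15% in size.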 In a few lines: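 Luminescence (ONE-Glo) from a dioxin-responsive-element luciferase reporter in HG2L7.5c1 HepG2 cells after 24 hr compound exposure at 37C; viability measured by CellTiter-Fluor fluorescence beforehand.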

The nature of assay [3]: qHTS assay to identify small molecule that activate the aryl hydrocarbon receptor (AhR) signaling pathway - cell viability counter screen (AID 743086).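 Note: HepG2 liver cells carrying the AhR DRE luciferase reporter; series mostly up to about 70 µM; nearly all actives have a fitted effect of over 45% in size.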 The procedure, abridged:
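Cytotoxicity counter screen: CellTiter-Fluor signal (30 min, 37 C) in 4000 HepG2 cells/well carrying the DRE-luciferase reporter, following 24 h compound exposure at 37 C.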
A general note: Quantitative high-throughput screening tests each substance at several concentrations.

The target in assay [4] is Peroxisome proliferator-activated receptor gamma (Homo sapiens) (UniProt P37231). Put plainly: qHTS assay to identify small molecule agonists of the peroxisome proliferator-activated receptor gamma (PPARg) signaling pathway (AID 743094; active = well fitted activation curve with a large enough effect in the signal ratio in the repeat runs, not every such curve was filed as active; the % refers to the signal ratio; note: potency is the fitted concentration of half-maximal effect). In a few lines:
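GeneBLAzer PPARg UAS-bla HEK293H cells carrying a stably integrated beta-lactamase reporter were pre-incubated 5 h at 37C, then exposed to compounds in DMSO for 17 h at 37C; LiveBLAzer B/G FRET substrate was added for 1 h at room temperature and fluorescence read.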

For assay [5] the target is unchanged. As to the kind of experiment: qHTS assay to identify small molecule antagonists of the peroxisome proliferator-activated receptor gamma (PPARg) signaling pathway (AID 743191; calls by dose curve; note: series mostly up to about 63 µM; nearly all actives have a fitted effect of over 30% in size). The procedure, abridged:
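Beta-lactamase reporter under UAS control in HEK293H PPARg-bla cells; compound treatment 17 h at 37C. Read-out: fluorescence intensity after 1 h room-temperature incubation with LiveBLAzer B/G FRET substrate.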

The nature of assay [6]: qHTS assay to identify small molecule antagonists of the peroxisome proliferator-activated receptor gamma (PPARg) signaling pathway - cell viability counter screen (AID 743194). Note: nearly all actives have a fitted effect of over 55% in size. The conditions noted are these: Potency: co-treated with 50 nM rosiglitazone unless noted. The procedure, abridged:
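Viability was measured as CellTiter-Glo luminescence in GeneBLAzer PPARg UAS-bla HEK293H cells. These cells had been exposed 17 h at 37 C to compounds together with rosiglitazone at 50 nM final, with the beta-lactamase readout taken in the same wells.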

Assay [7] can be described thus: qHTS assay for small molecule agonists of the antioxidant response element (ARE) signaling pathway (AID 743202; active = well fitted activation curve with a large enough effect in the signal ratio in the repeat runs, not every such curve was filed as active; the % refers to the signal ratio). In a few lines:
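An ARE-responsive beta-lactamase gene stably integrated in HepG2 cells serves as reporter. After 5 h plating and 16 h compound incubation at 37 C, fluorescence of the B/G FRET substrate was measured.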

Assay [8] is described as follows: qHTS assay for small molecule agonists of the antioxidant response element (ARE) signaling pathway - cell viability counter screen (AID 743203; calls by dose curve; note: nearly all actives have a fitted effect of over 55% in size). In a few lines: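 CellSensor ARE-bla HepG2 cells, 2,000 per well, rested 5 hrs at 37C/5% CO2, then exposed to compound in DMSO for 16 hrs; viability read as CellTiter-Glo luminescence after 30 min at room temperature, in the reporter wells.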

A short description of assay [9]: qHTS assay for small molecule activators of the heat shock response signaling pathway - cell viability counter screen (AID 743209). Note: nearly all actives have a fitted effect of over 50% in size. In a few lines:
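CellSensor HSE-bla HeLa cells, plated overnight at 37 C/5% CO2, were exposed to compounds in DMSO for 5 h at 37 C. Viability was then read in the same wells by CellTiter-Glo luminescence after 30 min at room temperature.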

A short description of assay [10]: qHTS assay for small molecule activators of the heat shock response signaling pathway (AID 743210; active = well fitted activation curve with a large enough effect in the signal ratio in the repeat runs, with a control signal flat, not every such curve was filed as active; the % refers to the signal ratio;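 note: HeLa cells with beta-lactamase reporter driven by heat shock elements; series mostly up to about 63 µM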). In a few lines: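 In HSE-bla HeLa cells, 5 h compound incubation (37 C) precedes addition of LiveBLAzer B/G substrate; after 2.5 h at room temperature, fluorescence intensity indicates reporter induction.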
The nature of assay [11]: qHTS assay to identify small molecule agonists of the peroxisome proliferator-activated receptor delta (PPARd) signaling pathway - cell viability counter screen (AID 743211). Note: nearly all actives have a fitted effect of over 55% in size. The procedure, abridged: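 Viability was measured as CellTiter-Glo luminescence (30 min, room temperature) in the same wells as the beta-lactamase readout. GeneBLAzer PPARd UAS-bla HEK293H cells received compound after 5 h plating and were incubated 17 h at 37 C.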

Assay [12] has as its target Peroxisome proliferator-activated receptor delta (Homo sapiens) (UniProt Q03181). As to the kind of experiment: qHTS assay to identify small molecule agonists of the peroxisome proliferator-activated receptor delta (PPARd) signaling pathway (AID 743212; calls by dose curve). The procedure, abridged: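 HEK293H UAS-bla reporter cells, human PPARd system; compounds delivered in DMSO after 5 h plating, then at 37 C. Beta-lactamase FRET read, 2 h RT substrate step.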

A short description of assay [13]: qHTS assay to identify small molecule antagonists of the peroxisome proliferator-activated receptor delta (PPARd) signaling pathway - cell viability counter screen (AID 743213). Note: nearly all actives have a fitted effect of over 50% in size. The procedure, abridged: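 Cytotoxicity counter screen: CellTiter-Glo luminescence read 30 min after addition, in the same wells as the reporter assay. There, PPARd UAS-bla HEK293H cells (3000/well) were treated 17 h at 37 C with compound and 300 nM L165041.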

The target of assay [14] is Peroxisome proliferator-activated receptor delta (Homo sapiens) (UniProt Q03181). As to the kind of experiment: qHTS assay to identify small molecule antagonists of the peroxisome proliferator-activated receptor delta (PPARd) signaling pathway (AID 743215; active = well fitted inhibition curve with a large enough effect in the signal ratio in the repeat runs, not every such curve was filed as active; the % refers to the signal ratio;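 note: cells stimulated with agonist L165041 at 300 nM final during compound exposure; series mostly up to about 62 µM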). In a few lines:
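PPARd UAS-bla HEK293H cells were pre-incubated 5 h at 37 C, then given test compounds in DMSO plus agonist L165041 (300 nM final). After 17 h at 37 C, beta-lactamase FRET substrate was added; fluorescence read after 2 h at room temperature.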

Assay [15] concerns the target Bile acid receptor (Homo sapiens) (UniProt Q96RI1). Put plainly: qHTS assay to identify small molecule antagonists of the farnesoid-X-receptor (FXR) signaling pathway (AID 743217; active = well fitted inhibition curve with a large enough effect in the signal ratio in the repeat runs, not every such curve was filed as active; the % refers to the signal ratio). In a few lines:
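FXR-UAS-bla HEK 293T cells pre-incubated 5 h at 37 °C, then exposed to compounds with chenodeoxycholic acid (50 uM final) for 16 h at 37 °C. Beta-lactamase reporter read by LiveBLAzer B/G FRET substrate fluorescence after 2 h at room temperature.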

Assay [16] is described as follows: qHTS assay to identify small molecule agonists of the farnesoid-X-receptor (FXR) signaling pathway - cell viability counter screen (AID 743218). Note: nearly all actives have a fitted effect of over 45% in size. In a few lines: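 FXR-UAS-bla HEK 293T cells, plated 5 h at 37 C, were exposed to compounds for 16 h at 37 C. CellTiter-Glo was then added to the same wells as the bla readout; luminescence read after 30 min at room temperature.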

Assay [17] in a line: qHTS assay to identify small molecule antagonists of the farnesoid-X-receptor (FXR) signaling pathway - cell viability counter screen (AID 743221; active = well fitted cell-killing curve with a large enough effect in the repeat runs, not every such curve was filed as active; note: nearly all actives have a fitted effect of over 50% in size). The procedure, abridged: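 Cytotoxicity counter screen run in the FXR-bla reporter wells: HEK 293T cells exposed to compound with 50 uM (final) chenodeoxycholic acid for 16 h, 37 C, then viability measured by CellTiter-Glo luminescence after 30 min, room temperature.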

The target of assay [18] is Vitamin D3 receptor (Homo sapiens) (UniProt P11473). As to the kind of experiment: qHTS assay to identify small molecule agonists of the vitamin D receptor (VDR) signaling pathway (AID 743222; calls by dose curve). In a few lines: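 VDR-bla cells were plated 4 h at 37C/5% CO2, then exposed to compounds in DMSO for 16 h. After LiveBLAzer B/G FRET substrate addition and 2 h at room temperature, beta-lactamase reporter fluorescence was read.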
Vitamin D3 receptor (Homo sapiens), sequence (P11473 whole entry, looked up): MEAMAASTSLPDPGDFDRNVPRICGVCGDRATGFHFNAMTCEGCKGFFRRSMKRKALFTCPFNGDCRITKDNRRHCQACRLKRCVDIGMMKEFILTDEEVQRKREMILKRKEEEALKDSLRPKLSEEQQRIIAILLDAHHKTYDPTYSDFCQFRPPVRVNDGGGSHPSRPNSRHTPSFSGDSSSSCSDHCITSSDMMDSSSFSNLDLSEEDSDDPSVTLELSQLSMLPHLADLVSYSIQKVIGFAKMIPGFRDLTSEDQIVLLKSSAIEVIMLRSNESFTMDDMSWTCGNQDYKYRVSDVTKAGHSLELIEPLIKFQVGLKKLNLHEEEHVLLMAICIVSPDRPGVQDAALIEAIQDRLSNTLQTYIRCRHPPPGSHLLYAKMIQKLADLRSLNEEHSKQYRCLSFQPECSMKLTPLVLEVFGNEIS

Assay [19] has as its target Bile acid receptor (Homo sapiens) (UniProt Q96RI1). As to the kind of experiment: qHTS assay to identify small molecule agonists of the farnesoid-X-receptor (FXR) signaling pathway (AID 743220; active = well fitted activation curve with a large enough effect in the signal ratio in the repeat runs, not every such curve was filed as active; the % refers to the signal ratio). The procedure, abridged: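 Beta-lactamase reporter under UAS control in GeneBLAzer FXR HEK 293T cells (5000/well) measured with LiveBLAzer FRET substrate after 2 h at room temperature. Compound exposure lasted 16 h at 37C.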

In assay [20] the target is Vitamin D3 receptor (Homo sapiens) (UniProt P11473). As to the kind of experiment: qHTS assay to identify small molecule antagonists of the vitamin D receptor (VDR) signaling pathway (AID 743223; active = well fitted inhibition curve with a large enough effect in the signal ratio in the repeat runs, not every such curve was filed as active; the % refers to the signal ratio). The procedure, abridged: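 Antagonist mode: compound added to VDR-bla cells alongside agonist 1alpha,25-dihydroxyvitamin D3 (3 nM final), incubation 16 h at 37C. Read-out is LiveBLAzer FRET fluorescence, 2 h at room temperature.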

Peroxisome proliferator-activated receptor gamma (Homo sapiens), sequence (P37231 whole entry, looked up): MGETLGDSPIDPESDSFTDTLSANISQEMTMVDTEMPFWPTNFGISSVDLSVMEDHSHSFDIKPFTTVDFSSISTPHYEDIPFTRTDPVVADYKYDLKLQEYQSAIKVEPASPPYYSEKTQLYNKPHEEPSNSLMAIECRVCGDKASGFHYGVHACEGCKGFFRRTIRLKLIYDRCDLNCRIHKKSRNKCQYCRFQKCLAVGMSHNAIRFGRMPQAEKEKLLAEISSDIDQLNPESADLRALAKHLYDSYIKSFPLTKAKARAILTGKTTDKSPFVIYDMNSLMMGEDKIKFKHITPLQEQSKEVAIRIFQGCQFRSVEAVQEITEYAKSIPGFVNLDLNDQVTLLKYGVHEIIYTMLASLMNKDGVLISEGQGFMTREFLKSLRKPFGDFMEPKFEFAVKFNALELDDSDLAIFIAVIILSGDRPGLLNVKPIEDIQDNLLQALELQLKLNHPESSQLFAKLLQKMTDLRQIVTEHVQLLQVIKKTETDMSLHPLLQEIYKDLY
Aryl hydrocarbon receptor (Homo sapiens), sequence (P35869 whole entry, looked up): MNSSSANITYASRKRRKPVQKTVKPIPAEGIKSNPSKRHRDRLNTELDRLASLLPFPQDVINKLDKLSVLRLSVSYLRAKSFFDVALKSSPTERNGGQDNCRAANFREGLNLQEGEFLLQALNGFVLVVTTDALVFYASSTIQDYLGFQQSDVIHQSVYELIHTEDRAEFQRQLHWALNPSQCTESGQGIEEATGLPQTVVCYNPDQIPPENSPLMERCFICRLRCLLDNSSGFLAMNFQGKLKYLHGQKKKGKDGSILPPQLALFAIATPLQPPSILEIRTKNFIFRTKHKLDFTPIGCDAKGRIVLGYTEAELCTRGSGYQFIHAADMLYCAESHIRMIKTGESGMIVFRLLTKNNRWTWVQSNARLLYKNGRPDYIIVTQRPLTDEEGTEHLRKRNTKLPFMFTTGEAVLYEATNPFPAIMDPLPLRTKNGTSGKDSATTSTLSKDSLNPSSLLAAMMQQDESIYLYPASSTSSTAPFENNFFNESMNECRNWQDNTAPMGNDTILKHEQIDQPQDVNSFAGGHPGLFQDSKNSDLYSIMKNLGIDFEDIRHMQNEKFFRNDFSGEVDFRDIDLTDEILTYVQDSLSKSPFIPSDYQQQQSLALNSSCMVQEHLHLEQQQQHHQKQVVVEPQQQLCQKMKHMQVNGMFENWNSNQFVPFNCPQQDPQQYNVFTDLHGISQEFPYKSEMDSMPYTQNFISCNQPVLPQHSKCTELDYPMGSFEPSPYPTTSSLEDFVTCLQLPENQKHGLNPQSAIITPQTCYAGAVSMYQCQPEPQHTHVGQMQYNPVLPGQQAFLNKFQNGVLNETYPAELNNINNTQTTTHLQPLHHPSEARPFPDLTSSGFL
Peroxisome proliferator-activated receptor delta (Homo sapiens), sequence (Q03181 whole entry, looked up): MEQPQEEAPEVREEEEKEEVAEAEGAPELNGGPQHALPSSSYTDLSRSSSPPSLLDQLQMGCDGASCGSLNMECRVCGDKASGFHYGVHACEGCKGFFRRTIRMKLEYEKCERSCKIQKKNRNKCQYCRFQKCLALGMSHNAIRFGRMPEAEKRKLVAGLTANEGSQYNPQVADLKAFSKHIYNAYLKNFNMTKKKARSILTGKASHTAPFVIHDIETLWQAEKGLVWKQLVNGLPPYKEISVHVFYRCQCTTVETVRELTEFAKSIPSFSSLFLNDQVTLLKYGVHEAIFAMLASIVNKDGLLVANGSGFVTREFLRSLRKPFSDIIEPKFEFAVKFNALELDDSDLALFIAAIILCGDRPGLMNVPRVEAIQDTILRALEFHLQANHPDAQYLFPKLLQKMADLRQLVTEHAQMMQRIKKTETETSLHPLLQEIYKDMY
Bile acid receptor (Homo sapiens), sequence (Q96RI1 whole entry, looked up): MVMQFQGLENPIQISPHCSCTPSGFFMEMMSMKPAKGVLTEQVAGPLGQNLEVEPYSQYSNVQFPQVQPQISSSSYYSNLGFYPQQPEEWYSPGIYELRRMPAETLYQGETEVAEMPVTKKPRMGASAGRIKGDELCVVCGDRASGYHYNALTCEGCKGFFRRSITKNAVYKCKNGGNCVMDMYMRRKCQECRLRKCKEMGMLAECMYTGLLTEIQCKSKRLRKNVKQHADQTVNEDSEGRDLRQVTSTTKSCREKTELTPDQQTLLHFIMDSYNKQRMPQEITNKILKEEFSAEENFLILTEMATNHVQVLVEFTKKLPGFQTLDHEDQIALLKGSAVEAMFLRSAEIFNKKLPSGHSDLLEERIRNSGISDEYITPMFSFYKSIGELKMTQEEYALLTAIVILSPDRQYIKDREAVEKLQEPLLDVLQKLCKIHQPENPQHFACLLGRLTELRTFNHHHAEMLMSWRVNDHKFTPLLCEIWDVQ

With `Nc1cccnc1`, the Potency entry in assay [1], in assay [2], in assay [3], in [4], in assay [5] and in assay [6] was “inactive” each time. Further, the Potency entry in assay [7], in assay [8], in assay [9], in [10], in [11] and in assay [12] was “inactive” each time. Besides, the Potency result in assay [13], in [14], in assay [15], in [16] and in [17] was “inactive” in each case. Besides, the result in assay [18] was inactive.

For `CCN(CC)N=O`, the Potency result in assay [1], in [2], in assay [3], in [4], in assay [5] and in assay [6] was “inactive” in each case. The Potency result in [7], in assay [8], in [9], in [10], in assay [11] and in assay [12] was “inactive” throughout. The Potency result in [13], in assay [14], in assay [16] and in [17] was “inactive” throughout. The outcome in assay [19], in assay [18] and in assay [20] was inactive.

Regarding `NCc1cccnc1`, the Potency entry in assay [1], in assay [2], in [3], in assay [4], in assay [5] and in assay [6] was “inactive” each time. Further, the Potency result in assay [7], in [8], in assay [9], in [10], in assay [11] and in assay [12] was “inactive” each time. Further, the Potency entry in assay [13], in assay [14], in assay [16] and in assay [17] was “inactive” throughout. Moreover, the outcome in assay [18] and in assay [20] was inactive.

For the molecule `CCCCCCCCOC(=O)c1ccccc1C(=O)OCCCCCCCC`, the Potency result in [1], in assay [2], in [3], in assay [5], in assay [6] and in [7] was “inactive” in each case. Also, the Potency result in assay [8], in assay [9], in [10], in assay [11], in assay [12] and in [13] was “inactive” in each case. The Potency result in assay [14] and in [17] was “inactive” throughout. Moreover, the Potency entry in [4] was “inactive and 54.8 µM (active)”. In addition, the call in [18] and in assay [20] was inactive.

With `O=C(O)CC[N+](=O)[O-]`, the Potency entry in assay [1], in assay [2], in assay [3], in assay [4], in assay [5] and in assay [6] was “inactive” each time. The Potency entry in assay [7], in assay [8], in [9], in [10], in assay [11] and in assay [12] was “inactive” throughout. Also, the Potency entry in assay [13], in [14], in assay [16] and in [17] was “inactive” throughout. Besides, in assay [20], the molecule was classed as inactive.

As to `CCCCN(CCCC)N=O`, the Potency result in [1], in assay [2], in assay [3], in [4], in assay [5] and in assay [6] was “inactive” in each case. In addition, the Potency result in [7], in [8], in assay [9], in assay [10], in [11] and in assay [13] was “inactive” each time. The Potency entry in assay [15], in assay [16] and in [17] was “inactive” each time.

Take `C=CCN(CC=C)C(=O)C(Cl)Cl`: the Potency entry in assay [1], in assay [2], in assay [3], in assay [4], in assay [5] and in assay [6] was “inactive” in each case. In addition, the Potency result in assay [7], in [8], in [9], in [10], in assay [11] and in [12] was “inactive” each time. In addition, the Potency entry in assay [13], in [14], in assay [16] and in assay [17] was “inactive” in each case. Moreover, the call in [18] and in assay [20] was inactive.

The values above are taken from PubChem BioAssay (Tox21).
